Shown are actives, neighbours in structure and some others; about 13% of the full set was active somewhere.
Cycloheximide cs – Cycloheximide Counterscreen for Small Molecule Inhibitors of Shiga Toxin. 300,000 compounds, 12% hits. cell reporter, cycloheximide protein synthesis inhibition counterscreen. max response, %; in the data active means max response mostly above about 13%, no sharp cut-off; inactive means mostly below about 14%; further: read at 38.3 µM for the half of the compounds with a filed dose; 0% is about no effect
Shiga inhibitor – A qHTS for Small Molecule Inhibitors of Shiga Toxin; Vero cells, Shiga toxin protein synthesis inhibition reporter; inhibition, % at 38.7 µM; 290,000 compounds, 9.2% hits; AID 2315, 2010; in the data active means inhibition mostly above about 28%, no sharp cut-off; inactive means mostly below about 43%; further: 0% is about no effect
HCV inhibitor – qHTS Assay for Inhibitors of Hepatitis C Virus (HCV); Huh7.5.1 HCVcc-Cre infection, luciferase reporter, 44 h; 340,000 compounds, 3.4% hits; Potency, µM (series often up to 41.8 µM), for the others: at the top dose activity change, negative = inhibition, usual class: inhibitors; AID 651820, 2012; active means well fitted inhibition curve with a large enough effect; inconclusive means small, poorly fitted or top-dose-only effect, or another doubt; inactive means no such curve, though single readings can be large or run the other way; further: potency means the concentration at half of the fitted maximal effect; on the % scale 0 is the no-effect control and ±100 the full control effect
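Seed cells (1,000/well) for 4 h; treat with compound and infect with HCVcc-Cre, moi about 0.5. Incubate 44 h, then detect luciferase activity.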
Marburg entry inh – qHTS for inhibitors of binding or entry into cells for Marburg Virus. Marburg virus pseudotyped entry inhibition, cell reporter. Potency, µM (highest dose often 37.8 µM), inactives show at the top dose activity change, negative = inhibition, hits mostly inhibitors. 300,000 compounds, 1.8% hits. AID 540276, 2011; calls by dose curve; tested in HEK293 cells; further: potency means the concentration at half of the fitted maximal effect; on the % scale 0 is the no-effect control and ±100 the full control effect
Lassa entry inh – qHTS for Inhibitors of binding or entry into cells for Lassa Virus | Lassa virus pseudotype entry inhibition, cell reporter | Potency, µM (titrated, usually from 37.9 µM), inactives show at the top dose activity change, negative = inhibition, hits mostly inhibitors | 300,000 compounds, 1.2% hits; calls by dose curve; tested in HEK293 cells; further: potency means the concentration at half of the fitted maximal effect; on the % scale 0 is the no-effect control and ±100 the full control effect; nearly all actives have a fitted effect of over 50% in size
FMDV inh – High Throughput Screening for Foot and Mouth Disease Virus Antivirals; FMDV antiviral cell-based qHTS; Potency, µM (top dose mostly 57.9 µM), for the others: at the top dose activity change, negative = inhibition, actives largely listed as inhibitors; 410,000 compounds, 1.2% hits; calls by dose curve; tested in HEK293T cells; further: read-out not given here; potency means the concentration at half of the fitted maximal effect; on the % scale 0 is the no-effect control and ±100 the full control effect; nearly all actives have a fitted effect of over 45% in size
* marks the source's active call; other numbers are inactive results; [ ] = another dose, or the depositor's remark.

COC(=O)/C(C#N)=C/c1c[nH]c2ccccc12 was read as Cycloheximide cs 37*, Shiga inhibitor 103*, HCV inhibitor -7%, Marburg entry inh inconclusive, Lassa entry inh 13%[46.1 µM] and FMDV inh 28%.
`CCC(C)(C)C1CCC2(CC1)NC(=O)N(CC(=O)N(C)CC(=O)Nc1ccccc1C(F)(F)F)C2=O` (stereo not drawn) gave Cycloheximide cs 58*, Shiga inhibitor 53*, HCV inhibitor inconclusive, Marburg entry inh 0%, Lassa entry inh -10% and FMDV inh inconclusive.
For O=c1c2cc(N3CCOCC3)ccc2[nH]c(=S)n1Cc1ccc(Cl)cc1 the results were Cycloheximide cs 76*, Shiga inhibitor 40*, HCV inhibitor inconclusive, Marburg entry inh 4%, Lassa entry inh inconclusive and FMDV inh 2%.
Screening CCOC(=O)C1CCN(c2ccc(Cl)nn2)CC1 returned Cycloheximide cs 11, Shiga inhibitor 21, HCV inhibitor 11%, Marburg entry inh 6%[46.1 µM], Lassa entry inh -16%[46.1 µM] and FMDV inh -13%.
`CCN(CC)C(c1ccc(F)cc1)c1nnnn1CC1CCCO1` (stereo not drawn) gave Cycloheximide cs -4, Shiga inhibitor -26, HCV inhibitor -2%, Marburg entry inh -9%, Lassa entry inh 0% and FMDV inh -2%.
Screening COc1ccc(OCCOC(=O)c2cc(S(=O)(=O)N3CCOCC3)c(Cl)cc2Cl)cc1 returned HCV inhibitor inconclusive, Marburg entry inh -22%, Lassa entry inh 7% and FMDV inh 40µM*.
Cc1cccc(C(=O)N2CCCC(CCC(=O)N3CCN(c4ccccn4)CC3)C2)c1C (stereo not drawn) was read as Cycloheximide cs -1, Shiga inhibitor 2, HCV inhibitor inconclusive and FMDV inh inconclusive.
`COCCNC(=O)C1CCN(C(=O)c2cc3sccc3n2Cc2ccc(Cl)cc2)CC1` gave Marburg entry inh 7.9µM* and FMDV inh inconclusive.
For O=C1SCC(c2ccccc2)=NN1Cc1ccccc1 the results were Cycloheximide cs -4, Shiga inhibitor 7, HCV inhibitor 8%, Marburg entry inh -14%, Lassa entry inh -2% and FMDV inh -12%.
Screening COc1ccccc1C1=NOC(C)(c2sc(-c3ccccc3)nc2C)C1 (stereo not drawn) returned HCV inhibitor 14% and FMDV inh 14%.
Screening CCCNC(=S)N1CCN(c2nc(-c3cccc(OC)c3)cs2)CC1 returned Cycloheximide cs 13*, Shiga inhibitor 11, HCV inhibitor inconclusive, Marburg entry inh -30%, Lassa entry inh -2% and FMDV inh inconclusive.
Screening CC(C)(C)C(=O)Nc1nc2nc(-c3ccccc3)cc(=O)n2[nH]1 returned Marburg entry inh 12%[46.1 µM], Lassa entry inh inconclusive and FMDV inh 13%.
Screening COC(=O)c1ccc2[nH]c3c(c2c1)CC(C)CC3 (stereo not drawn) returned Cycloheximide cs 36*, Shiga inhibitor 59*, HCV inhibitor inconclusive and FMDV inh 58%.
Cc1ccc(C2(C)NC(=O)N(CC(=O)N3CCN(S(=O)(=O)c4ccc(Cl)s4)CC3)C2=O)cc1 (stereo not drawn) was read as HCV inhibitor -22%, Marburg entry inh -24%, Lassa entry inh 13% and FMDV inh inconclusive.
For Cc1nn(-c2ccccc2)c(Cl)c1C(=O)OCC(=O)NCCc1ccc(S(N)(=O)=O)cc1 the results were HCV inhibitor 4%, Marburg entry inh -5%, Lassa entry inh -3% and FMDV inh -13%.
Screening CNc1nc2cccnc2s1 returned Cycloheximide cs 8, Shiga inhibitor 27, HCV inhibitor 4% and FMDV inh 12%.
For O=C(CNc1cccc(S(=O)(=O)N2CCCC2)c1)Nc1cccc(F)c1 the results were HCV inhibitor -7%, Marburg entry inh inconclusive, Lassa entry inh 2% and FMDV inh -23%.
O=C(CN1C(=O)C(=O)N(Cc2ccccc2)C1=O)Nc1cc(Cl)cc(Cl)c1 was read as Cycloheximide cs -1, Shiga inhibitor -12, HCV inhibitor -13%, Marburg entry inh inconclusive, Lassa entry inh -10% and FMDV inh 31%.
`Cc1cc(C(=O)COc2ccccc2C(N)=O)c(C)n1C` gave Cycloheximide cs 5, Shiga inhibitor 28, HCV inhibitor -29%, Marburg entry inh -4%[46.1 µM], Lassa entry inh -4% and FMDV inh 15%.
For O=C(CSc1nccn1C1CCCC1)Nc1ccc(C(F)(F)F)cc1 the results were Lassa entry inh inconclusive and FMDV inh -24%.
Screening Cc1[nH]n(-c2ccccc2)c(=O)c1C=Nc1cnc2ccccc2c1 returned Cycloheximide cs -2, Shiga inhibitor -18, HCV inhibitor inconclusive, Marburg entry inh 5%, Lassa entry inh 5% and FMDV inh -24%.
Screening CC(=O)Nc1cccc(C(=O)N/N=C/c2ccc(F)cc2)c1 returned Cycloheximide cs 34*, Shiga inhibitor 83*, HCV inhibitor 6%, Marburg entry inh 4%[46.1 µM], Lassa entry inh inconclusive and FMDV inh 3%.
For Nc1c(C(=O)NC2CCCC2)sc2nc(-c3cccs3)ccc12 the results were Cycloheximide cs 22*, Shiga inhibitor 39, HCV inhibitor inconclusive, Marburg entry inh 17%, Lassa entry inh 29% and FMDV inh 22%.
C/C(=N\OCc1nc2ccccc2c(=O)n1/N=C/c1cc([N+](=O)[O-])ccc1O)c1ccccc1 was read as Cycloheximide cs 18*, Shiga inhibitor 46*, HCV inhibitor inconclusive and FMDV inh -4%.
Screening CCCC(=O)N1CCN(c2nc3ccccc3s2)CC1 returned Cycloheximide cs 42*, Shiga inhibitor 42*, HCV inhibitor inconclusive and FMDV inh 2%.
For COc1cc(OC)cc(-c2c(C#Cc3ccsc3)c3cc(-c4ccc5cc[nH]c5c4)ccc3n2C)c1 the results were HCV inhibitor -17% and FMDV inh 8%.
`COc1ccc(C)cc1NC(=O)c1ccc2c(Cl)c3c(nc2c1)CCC3` gave Marburg entry inh -11%[46.1 µM], Lassa entry inh 4%[46.1 µM] and FMDV inh 16%.
O=c1c2ccccc2c2ccccc2c(=O)n1CC1CCCO1 (stereo not drawn) was read as Cycloheximide cs -4, Shiga inhibitor -6, HCV inhibitor 4%, Marburg entry inh 6%, Lassa entry inh 7% and FMDV inh -19%.
`CC(=O)Nc1ccc(S(=O)(=O)N2CCCC(C(=O)N3CCN(c4ccccc4)CC3)C2)cc1` (stereo not drawn) gave Cycloheximide cs -1, Shiga inhibitor 7, Marburg entry inh inconclusive, Lassa entry inh -29% and FMDV inh inconclusive.
`CC(C)(C)c1cc(C(=O)N/N=C/c2ccco2)n[nH]1` gave Cycloheximide cs 33*, Shiga inhibitor 43, HCV inhibitor 8%, Marburg entry inh 5%, Lassa entry inh 24% and FMDV inh 75%.

Screens from PubChem BioAssay.
